Records with an inconclusive call do not appear. Activity calls are given as the source filed them. Rule for the calls: active = hit-call score of the fitted dose curve at least 0.9, where 1 is the maximum; inconclusive = response in the unintended direction; inactive = score below 0.9.
assay: ATG_M_06_TRANS: Attagene TRANS-FACTORIAL HepG2 Assay for M06 Transcription Factor (Internal Marker) (AID 2282983); settings: HepG2 Attagene TRANS M06 internal marker reporter
Description: ATG_TRANS is a cell-based, multiplexed-readout assay that uses HepG2, a human liver cell line, with measurements taken at 24 hours after chemical dosing in a 24-well plate.ATG_M_06_TRANS is one of 30 assay component(s) measured or calculated from the ATG_TRANS assay. It is designed to make measurements of mRNA induction, a form of inducible reporter, as detected with fluorescence intensity signals by Reverse transcription polymerase chain reaction (RT-PCR) and Capillary electrophoresis technology.Data from the assay component ATG_M_06_TRANS was analyzed into 1 assay endpoint. This assay endpoint, ATG_M_06_TRANS, was analyzed in the positive analysis fitting direction relative to DMSO as the negative control and baseline of activity. Using a type of inducible reporter, measures of mRNA for gain-of-signal activity can be used to understand the background control at the transcription factor-level as they relate to the gene . Furthermore, this assay endpoint can be referred to as a secondary readout, because this assay has produced multiple assay endpoints where this one serves a background control function. To generalize the intended target to other relatable targets, this assay endpoint is annotated to the background measurement intended target family, where the subfamily is internal marker.
Human liver HepG2 cells are transiently transfected with multiple reporter transcription units (MRTUs) in 6-well plates using FuGene 6 reagent (Roche; 3 ml FuGene/1 mg DNA). The MRTU constructs are regulated by a cis-regulating element (promoter). […] A major difference between the CIS and TRANS system is that in CIS activities of endogenous TFs are measured, whereas the TRANS assay evaluates changes in activities of exogenous, chimeric NR-Gal4 proteins. […] At the end of 24 hour incubation, total RNA was isolated using TriZol reagent (Invitrogen). The isolated RNA is then reverse-transcribed using oligo(dT) primer and Mo-MLV reverse transcriptase (Invitrogen) with DNAse I (Ambion) treatment for 30 min. The one-tenth of the produced cDNA was amplified by PCR using Taq DNA polymerase (Invitrogen) and two reporter sequence-specific primers. The PCR products were fluorescently labeled by primer extension with 6-arboxyfluorescein (6-FAM) 5'-labeled reporter sequence-specific primer (2 min at 95 C, 20 s at 68 C and 10 min at 72 C) and these products were digested with 5U of HpaI (New England Biolabs) for 2h at 37 C. The fragments were purified using Qiaquick PCR columns (Qiagen), analyzed on an ABI 3130xL genetic analyzer (Applied Biosystems) with peak positions identified by using a set of X-rhodamine (ROX)-labeled MapMarker1000 molecular weight standards (BioVentures). The raw capillary electrophoresis data was processed using Attagraph software (Attagene).

Row | Structure (SMILES) | outcome
1 | Cc1c(C(=O)c2c[nH]n(C)c2=O)ccc(S(C)(=O)=O)c1C1=NOCC1 | inactive
2 | CCc1cccc(CC)c1 | inactive
3 | CCCCCC1=CCCC1=O | inactive
4 | C[N+](C)(C)CCCNS(=O)(=O)C(F)(F)C(F)(F)C(F)(F)C(F)(F)C(F)(F)C(F)(F)C(F)(F)C(F)(F)F | inactive
5 | CCCC(C)C(=O)OCC (stereo not given) | inactive
6 | CC1CC(=O)CC(C)(C)C1 (stereo not given) | inactive
7 | O=C(O[C@@H]1Cc2c(O)cc(O)cc2O[C@@H]1c1cc(O)c(O)c(O)c1)c1cc(O)c(O)c(O)c1 | inactive
8 | CCCCC/C=C\C/C=C\CCCCCCCC(=O)O | inactive
9 | C=CC(=O)OCC(C)OCC(C)OCC(C)OC(=O)C=C (stereo not given) | inactive
10 | O=C1CCCCCCCCCCCN1 | inactive
11 | Nc1ccc(Cl)c(N)c1 | inactive
12 | c1ccc2sc(SSN3CCOCC3)nc2c1 | inactive
13 | CCCCC(CC)COC(=O)/C=C/c1ccc(OC)cc1 (stereo not given) | inactive
14 | O=S(=O)(O)c1ccc(Nc2nc(Nc3ccc(C=Cc4ccc(Nc5nc(Nc6ccc(S(=O)(=O)O)cc6)nc(N(CCO)CCO)n5)cc4S(=O)(=O)O)c(S(=O)(=O)O)c3)nc(N(CCO)CCO)n2)cc1 | inactive
15 | N#Cc1ccc(C2CCCc3cncn32)cc1 (stereo not given) | inactive
16 | CC=C(C)C(C)=O | inactive
17 | C[Si](C)(C)N[Si](C)(C)C | inactive
18 | COc1cc(C)ccc1O | inactive
19 | Cc1c(Cl)cccc1Cl | inactive
20 | CCOB(OCC)OCC | inactive

Row | Structure (SMILES) | outcome
21 | COc1cc(O)c(C(=O)c2ccccc2)cc1S(=O)(=O)O | inactive
22 | C=Cc1cccc(C)c1 | inactive
23 | Nc1ccc(O)c([N+](=O)[O-])c1 | inactive
24 | C=CC(=O)OCCCCCCOC(=O)C=C | inactive
25 | Clc1cccnc1 | inactive
26 | CCCCCCCCCCCCCC(=O)OC(C)C | inactive
27 | CC12CCC(CC1)C(C)(C)O2 | inactive
28 | O=C(O)c1ccc2c(c1)C(=O)OC2=O | inactive
29 | CC(=O)CCC=C(C)C | inactive
30 | CC(C)=CCl | inactive
31 | CCC(=O)C1CC(C(C)C)CC=C1C (stereo not given) | inactive
32 | Cc1cccc(C(C)(C)C)c1O | inactive
33 | CCCc1ccc(O)c(OC)c1 | inactive
34 | CCc1occc(=O)c1O | inactive
35 | CC1(C)C(=O)N(CO)C(=O)N1CO | inactive
36 | Cc1ccc(S(=O)(=O)N=C=O)cc1 | inactive
37 | C1CNCCN1 | inactive
38 | COc1ccc(C(=O)c2ccccc2)c(O)c1 | inactive
39 | CC(C)(c1ccccc1)c1ccc(Nc2ccc(C(C)(C)c3ccccc3)cc2)cc1 | inactive
40 | OCCCc1ccccc1 | inactive
